Test results as given in PubChem BioAssay (NCI).
This is part of a sample that, as a whole, favours compounds with a hit. Of some 83,000 tested, about 20% had one in any assay.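 Percent growth is the endpoint: 0 to 100 indicates growth inhibition (40 means 60% inhibition), 0 means no net growth, and negative values indicate cell death.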 Values without a mark were called inactive. The source made the active and inactive calls. Rule for the calls: active = growth percent below 10; inactive = the rest.

Tests used:
Test in all cases: NCI-60 one-dose screen, 48 h (100 = growth as untreated, 0 = no growth, -100 = all killed)
Details in all cases: 10 µM
SK-MEL-2 melanoma = system: SK-MEL-2 melanoma
EKVX NSCLC = system: EKVX NSCLC
SN12C renal = system: SN12C renal
UO-31 renal = system: UO-31 renal
TK-10 renal = system: TK-10 renal
ACHN renal = system: ACHN renal
CAKI-1 renal = system: CAKI-1 renal
A498 renal = system: A498 renal
CCRF-CEM leukemia = system: CCRF-CEM leukemia
MOLT-4 leukemia = system: MOLT-4 leukemia
SR leukemia = system: SR leukemia
RPMI-8226 leukemia = system: RPMI-8226 leukemia
OVCAR-8 ovarian = system: OVCAR-8 ovarian
OVCAR-5 ovarian = system: OVCAR-5 ovarian
OVCAR-4 ovarian = system: OVCAR-4 ovarian
SK-OV-3 ovarian = system: SK-OV-3 ovarian
IGROV1 ovarian = system: IGROV1 ovarian
OVCAR-3 ovarian = system: OVCAR-3 ovarian
HS 578T breast = system: HS 578T breast
NCI/ADR-RES ovarian = system: NCI/ADR-RES ovarian

SMILES	growth (SK-MEL-2 melanoma)	growth (EKVX NSCLC)	growth (SN12C renal)	growth (UO-31 renal)	growth (TK-10 renal)	growth (ACHN renal)	growth (CAKI-1 renal)	growth (A498 renal)	growth (CCRF-CEM leukemia)	growth (MOLT-4 leukemia)	growth (SR leukemia)	growth (RPMI-8226 leukemia)	growth (OVCAR-8 ovarian)	growth (OVCAR-5 ovarian)	growth (OVCAR-4 ovarian)	growth (SK-OV-3 ovarian)	growth (IGROV1 ovarian)	growth (OVCAR-3 ovarian)	growth (HS 578T breast)	growth (NCI/ADR-RES ovarian)
COc1ccc2c(c1)N=C(C(=O)O)/C2=C/c1sc(Nc2ccc(O)cc2)nc1O	81.6%	75.1%	80.9%	49.4%	99.2%	82.2%	92.1%	98.2%	44.3%	43%	24.9%	65.7%	80.8%	109%	74.7%	86.1%	74.6%	72.9%	50.9%	93.3%
Cc1cc(=O)oc2cc(OCCCCOc3ccc(/C=C/C(=O)Nc4ccccc4[N+](=O)[O-])cc3)ccc12	117%	105%	100%	90.6%	104%	108%	100%	127%	99.8%	108%	88%	108%	111%	108%	109%	119%	106%	128%	111%	115%
Nc1nnc(-c2c[nH]c3ccc(F)cc23)c(-c2c[nH]c3ncccc23)n1	93.7%	65.1%	46.9%	37.9%	82.9%	51.6%	33.9%	104%	61.6%	48.8%	20.6%	60.3%	46.7%	78.8%	81.4%	92%	33.5%	59.3%	29.1%	101%
Cc1ccc(-c2nc(Nc3ccc(C)c(S(N)(=O)=O)c3)c3ccccc3n2)cc1	118%	81.1%	69%	85.9%	120%	64.1%	91%	106%	85.1%	71.5%	3.79% (active)	87%	45.9%	94%	70.1%	125%	87.5%	57%	102%	60.3%
Cc1cccc(-c2nc(Nc3ccccc3C(=O)O)c3ccccc3n2)c1	66%	21%	40.7%	31%	85.8%	36.4%	52.4%	47.6%	17.8%	34.3%	23%	28.6%	60.3%	77%	41.9%	76.7%	59.2%	34.1%	16.6%	24.8%
COc1ccc2ncc(C#Cc3cncc(C(=O)Nc4ccc(CN5CCN(C)CC5)c(C(F)(F)F)c4)c3)n2n1	-55.3% (active)	-99.7% (active)	-93.5% (active)	-90.1% (active)	-76% (active)	-98.3% (active)	-75.8% (active)	31.7%	2.67% (active)	-26.7% (active)	-26.3% (active)	-26.3% (active)	-49.2% (active)	-94.5% (active)	-75.2% (active)	49.8%	-76.1% (active)	-93.2% (active)	-2.29% (active)	-81.4% (active)
O=C1CCC(N2Cc3cc(NC(=O)COc4ccccc4)ccc3C2=O)C(=O)N1 (centres undefined)	98.3%	78.6%	73.6%	28.5%	66%	91.9%	92.3%	75.1%	22.7%	11.5%	73.1%	65%	47.8%	83.3%	72.2%	99.2%	45.8%	85.8%	–	37.8%
CCCn1c(=O)c2[nH]c(-c3ccc(OCc4nc5ccc(F)cc5[nH]4)cc3)nc2n(CCC)c1=O	28.6%	34.4%	-20.1% (active)	-78.7% (active)	-3.59% (active)	-56.6% (active)	6.55% (active)	-85.8% (active)	44%	24.7%	11.8%	16.7%	-41.3% (active)	43.3%	-2.86% (active)	-41.3% (active)	28.1%	5.45% (active)	–	64.9%
COc1ccc(/C=N/N=C(\C)c2ccc3c(c2)Nc2ccccc2S3)cc1O	48.5%	40.4%	70.1%	47%	70.6%	43.3%	55.1%	75.5%	33.9%	13.6%	32.6%	28.3%	62.8%	–	41.7%	87.3%	70.1%	72.8%	73.7%	34.8%
O=C(CNc1nc(-c2ccccc2)cs1)Nc1ccc(Br)cc1	-76.8% (active)	-95.9% (active)	-90.3% (active)	-98.2% (active)	-95.3% (active)	-100% (active)	-92.3% (active)	-89.6% (active)	5.21% (active)	-12.4% (active)	-18.8% (active)	-5.37% (active)	-5.23% (active)	-96.3% (active)	-49.9% (active)	8.41% (active)	-75.4% (active)	-77.7% (active)	16.6%	-16.7% (active)
O=C(CSc1nnc(-c2ccc3nc(-c4ccccc4)[nH]c3c2)o1)Nc1ccc(Cl)cc1	45%	48.6%	46.1%	40.1%	55%	29.5%	30.5%	101%	13.7%	7.63% (active)	29.1%	29.6%	21.2%	65.1%	61.9%	55.9%	52.6%	62.9%	–	38.5%
O=C(CSc1nnc(-c2ccc3nc(-c4ccccc4)[nH]c3c2)o1)Nc1ccc(Br)cc1	81.2%	81.4%	45.8%	74.4%	81.3%	63%	76.2%	101%	39.4%	16.8%	32.1%	41%	24.8%	86.1%	81.3%	80%	80.4%	73.9%	79.6%	78.1%
NS(=O)(=O)c1ccc(NC(=O)CSc2ccc(-c3ccccc3)nn2)c(Br)c1	95.8%	70.1%	57.4%	75.1%	118%	54.2%	84.5%	120%	89.9%	95.6%	85.9%	83%	38.3%	90.4%	53.8%	98.7%	93.8%	24.9%	41.1%	81.6%
COc1ccc(C(=O)CSc2nnc(-c3c[nH]c4ccccc34)n2-c2ccccc2)cc1	72%	29.3%	44.4%	32.6%	63.9%	22.8%	61.5%	111%	82.5%	82.1%	79.7%	72.7%	15.5%	77.4%	0.569% (active)	66.3%	60.5%	53.6%	–	16.3%
CC(=O)c1ccc(Nc2nc(SCCC(C)C)nc(-c3ccc(F)cc3)c2C#N)cc1	117%	52.7%	22.7%	24.7%	6.32% (active)	-42.9% (active)	16.2%	15.6%	86.9%	76.9%	64.9%	81.7%	8.35% (active)	53.4%	-6.74% (active)	98.7%	16%	19%	–	23.9%
